# GALR2 antag = blocks the human galanin receptor 2; inhibition, % at 4 µM; GALR2-expressing cells, antagonist mode; O43603; AID 828; 140,000 tested, 0.39% active; in the data active = inhibition above about 27%;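 note: cells stimulated with galanin 1-16 at roughly its EC80; 0% = agonist challenge control and 100% = basal control without agonist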
# PLAP activator = activates human placental alkaline phosphatase | AID 696 | activation fold at 20 µM | P05187 | 96,000 tested, 1.2% active | purified PLAP enzyme, luminescent substrate read-out; hits give high values; in the data active = activation fold above about 2
# S1P2 blocker = blocks the human S1P2 receptor; 97,000 tested, 0.21% active; inhibition, % at 5 µM; AID 736; O95136; cell-based S1P2 antagonist assay, inhibition at 5 uM; in the data active = inhibition above about 45%;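 note: CRE beta-lactamase reporter cells expressing human S1P2 stimulated with S1P; 0% = agonist at EC80 alone and 100% = agonist plus reference antagonist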
# Target sequence (O95136 whole entry, looked up): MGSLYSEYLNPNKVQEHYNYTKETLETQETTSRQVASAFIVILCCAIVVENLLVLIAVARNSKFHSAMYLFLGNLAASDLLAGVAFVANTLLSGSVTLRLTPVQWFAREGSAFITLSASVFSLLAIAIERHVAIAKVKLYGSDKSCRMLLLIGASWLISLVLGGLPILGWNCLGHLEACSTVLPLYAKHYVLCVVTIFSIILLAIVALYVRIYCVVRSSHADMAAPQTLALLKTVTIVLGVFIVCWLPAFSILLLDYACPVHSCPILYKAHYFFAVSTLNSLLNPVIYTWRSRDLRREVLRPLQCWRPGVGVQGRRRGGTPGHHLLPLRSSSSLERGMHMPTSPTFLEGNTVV
# GALR2 ag = activates the human galanin receptor 2. O43603. GALR2-expressing cells, agonist activation read-out. activation, % (concentration not given with the values). 140,000 tested, 0.48% active; in the data active = activation above about 5%, passing the limit was not always enough;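 note: 0% = vehicle buffer wells and 100% = reference agonist at full effect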
# S1P2 agonist = activates the human S1P2 receptor; 97,000 tested, 0.46% active; S1P2-expressing cell line, agonist reporter read-out; activation, % at 4.5 µM; in the data active = activation above about 16%;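 note: 0% = vehicle low control and 100% = maximal reference agonist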
# GALR2 agon conf = confirmation of human galanin receptor 2 (GALR2) agonists | shares compounds with GALR2 ag | GALR2-expressing cells, agonist activation | activation, % at 5.6 µM | 460 tested, 10% active; in the data active = activation above about 8.4%;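 note: 0% = buffer-only vehicle wells and 100% = full reference agonist response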
# BLA activ ctr = beta-lactamase activation, GALR2 counterscreen. shares compounds with GALR2 ag. CHO NFAT-bla reporter, beta-lactamase FRET activation. activation, % at 5.6 µM. 460 tested, 10% active. AID 865;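 active = activation above the screen-wide mean activation plus 3 SD, cut at about 8% in these data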;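 note: 0% = DMSO with PBS wells and 100% = thapsigargin positive control wells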
# Numbers without * were called inactive; nt = not tested or not shown. Compounds with a hit are over-represented: about 2% of the library has one in this group of screens.
SMILES,GALR2 antag,PLAP activator,S1P2 blocker,GALR2 ag,S1P2 agonist,GALR2 agon conf,BLA activ ctr
Clc1ncnc2c1oc1ccccc12,19,1,7,-2,-3,nt,nt
Nc1c(C(=O)NCC2CCCO2)sc(=S)n1-c1ccccc1 (configuration not stated),8,0.9,-8,10,-2,-1,-2
CCOC(=O)Cc1csc(NC(=O)CSc2ncnc3c2cnn3-c2ccc(OC)cc2)n1,2,1.2,-1,12*,-5,0,-2
Cc1noc(C)c1CSCC(=O)N1CCN(c2ccc([N+](=O)[O-])cc2)CC1,25,0.6,17,-2,-9,nt,nt
CCOc1ccccc1N=c1oc2cc(O)ccc2cc1C(=O)NCC1CCCO1 (configuration not stated),-25,1.1,-48,66*,18*,2,7
c1ccc(NCc2cccnc2)cc1,16,0.9,7,-2,-6,nt,nt
Cc1ccc2nc3c(cc(C(=O)NCC4CCCO4)c(=N)n3CCCOC(C)C)c(=O)n2c1 (configuration not stated),-12,1.4,-5,10,5,1,3
CCCCOc1cccc(-c2cc(C(=O)NNC(=S)NCC)c3ccccc3n2)c1,-4,1.1,-15,-2,-4,nt,nt
Cc1ccc(NC(=O)/C(=C/c2ccco2)c2ccccc2)c(C)c1,-5,0.9,-1,91*,-5,-1,-2
COc1ccc(C2CC(c3ccccc3)=NN2c2ccc(/C=N/NC(=O)c3ccncc3)cc2)cc1 (configuration not stated),24,1,22,17*,8,2,1
CCOc1ccc(-c2[nH]ncc2-c2csc(C)n2)c(O)c1,6,nt,nt,-1,nt,nt,nt
CCC(=O)N1CCc2cc(S(=O)(=O)NC(Cc3ccccc3)C(=O)NC3CCCCC3)ccc21 (configuration not stated),17,nt,nt,-2,nt,nt,nt
Cc1occc1C(=O)NNC(=O)Cc1ccccc1,-4,1.1,3,-2,-4,nt,nt
COc1ccc(C2CC(c3cccs3)=NN2c2ccc(C=O)cc2)cc1 (configuration not stated),6,nt,nt,29*,nt,15*,32*
CCCn1nc(NC(=O)c2cccs2)c2cc3cc(OC)ccc3nc21,-12,0.9,-16,9,5,1,2
COC(=O)c1ccc2c(c1)C(C)(C)C(/C=C/c1ccccc1O)=[N+]2C,17,0.4,32,13*,5,-2,-7
COc1ccc2c(C)c(C(=O)NCC(C)O)oc2c1OC (configuration not stated),-12,0.8,-1,0,-2,nt,nt
COc1ccc(-c2cc(-c3ccccc3)c(C#N)c(S(C)=O)n2)cc1 (configuration not stated),9,1.3,7,27*,10,7,17*
Cc1ccccc1-n1c(SC/C(O)=C(\C#N)c2nc3ccccc3[nH]2)nnc1-c1ccncc1,19,1.8,nt,0,nt,nt,nt
COc1cc([C@H]2c3[nH]c4ccccc4c3C[C@H]3C(=O)N4[C@@H](c5cc(OC)c(OC)c(OC)c5)c5[nH]c6ccccc6c5C[C@H]4C(=O)N23)cc(OC)c1OC,-5,nt,nt,9.6*,nt,3,2
COc1ccc(NC(=O)COc2ccccc2)c(OC)c1,2,1,5,16*,-3,-1,-3
CCOc1ccc(N2CC(C(=O)OCC(=O)NCc3ccccc3)CC2=O)cc1 (configuration not stated),15,1,25,-3,0,nt,nt
COc1ccc(Nc2nc(N)nc(CSc3nnc(C)s3)n2)cc1,-11,nt,-29,0,-2,nt,nt
COCCCNC(=O)c1cn(CC(C)C)c(=O)c2c1c1ccccc1n2C,-5,1.5,-5,20*,-5,0,-3
CC(Oc1ccc(C(C)(C)C)cc1)c1ccnc2nc(/N=C/N(C)C)nn12 (configuration not stated),-1,1.4,12,-2,-6,nt,nt
SMILES,GALR2 antag,PLAP activator,S1P2 blocker,GALR2 ag,S1P2 agonist,GALR2 agon conf,BLA activ ctr
O=C(CCSCCc1ccccn1)Nc1ccc(Cl)cn1,-6,0.8,2,11,-4,-1,0
COc1ccccc1[C@@H]1C(c2cccc(Cl)c2)=NN(c2ccccc2)[C@H]1C(=O)N1CCOC1=O,8,nt,nt,30*,nt,13*,22*
Cc1nnc(SCC(=O)c2cc(C)n(-c3ccc4c(c3)OCO4)c2C)s1,-8,1,-5,10,-5,-1,-2
CN(C)c1ccc(/C=C2/SC(=O)N(CCN=C3NS(=O)(=O)c4ccccc43)C2=O)cc1,8,nt,nt,13*,nt,5,-2
CCN(CC)C(C)C(=O)NCC1(c2ccccc2)CCOCC1 (configuration not stated),5,nt,-18,-2,3,nt,nt
O=c1oc2c3c4c(cc2c(C(F)(F)F)c1CCN1CCOCC1)CCCN4CCC3,3,1.3,27,0,-6,nt,nt
COc1ccc(/C=C2\CCCc3c2nc2ccccc2c3C(=O)OCC(=O)c2c(N)n(C)c(=O)n(C)c2=O)cc1,-2,nt,nt,4,nt,nt,nt

# Screening results from PubChem.
